Activity calls are given as the source filed them.
Columns and labels:
[1] = system: Human papillomavirus type 1a protein E7 (residues 44-93); assay: HPV1a E7 fragment binders on microarrays, primary screen, biochemical, small-molecule microarray, residues 44-93, 635 nm fluorescence (AID 1108); conditions: small-molecule microarray binding, fluorescence 635 nm; higher = more signal;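 also: E7 fragment applied at 1 µg/mL in TBST for 1 h at 4 C; score combines spot fluorescence with its signal to noise ratio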
[2] = modulators of HCV replicon luciferase signal, primary screen, HCV replication inhibitor project, Huh7 cells, luciferase reporter (AID 1109); conditions: 48 h, higher = more signal;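 also: huh7 hepatoma cells harbouring a luciferase neomycin HCV replicon reporter; luciferase luminescence as measure of HCV replicon replication; test concentration not given here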
[3] = target: Left-right determination factor 2 (Homo sapiens) (UniProt O00292); assay: LEFTY2 binders on small-molecule microarrays, primary screen, biochemical, small-molecule microarray, 635 nm fluorescence scan (AID 1110); conditions: LEFTY2 binding, higher = more signal
Chain of Left-right determination factor 2 (Homo sapiens) (O00292 whole entry, looked up): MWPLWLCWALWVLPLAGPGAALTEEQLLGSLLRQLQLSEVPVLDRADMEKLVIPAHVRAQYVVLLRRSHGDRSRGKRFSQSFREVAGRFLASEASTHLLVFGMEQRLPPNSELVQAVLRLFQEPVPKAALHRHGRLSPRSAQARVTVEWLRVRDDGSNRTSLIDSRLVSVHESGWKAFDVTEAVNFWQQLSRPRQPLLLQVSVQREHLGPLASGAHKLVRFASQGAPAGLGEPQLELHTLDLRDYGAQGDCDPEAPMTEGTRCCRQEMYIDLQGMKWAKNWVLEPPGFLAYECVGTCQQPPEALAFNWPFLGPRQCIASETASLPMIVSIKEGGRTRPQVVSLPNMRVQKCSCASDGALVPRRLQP

[4] = target: Calmodulin-1 (Homo sapiens) (UniProt P0DP23); assay: CALM1 binders on microarrays, EGTA buffer, profiling panel, biochemical, small-molecule microarray, Cy5-labelled CALM1 (AID 1111); conditions: Cy5-CALM1 binding fluorescence, higher = more signal;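 also: labelled calmodulin applied in Tris saline Tween buffer holding calcium plus EGTA and DTT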
[5] = target: Calmodulin-1 (Homo sapiens) (UniProt P0DP23); assay: calcium-bound CALM1 binders on microarrays, profiling panel, artefact control for SMM control-protein annotation, biochemical, small-molecule microarray, Cy5-labelled CALM1, plus calcium (AID 1112); conditions: Cy5-CALM1 binding fluorescence, higher = more signal;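 also: score merges spot fluorescence with signal to noise from triplicate slides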
[6] = small-molecule microarray binders of probe aWnt5a, primary screen, biochemical, biotinylated probe, 635/667 nm fluorescence (AID 1113); conditions: higher = more signal;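 also: score merges 667 nm fluorescence intensity with signal-to-noise per printed feature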
[7] = small-molecule microarray binders of probe aShh, primary screen, biochemical, biotinylated probe, 635/667 nm fluorescence (AID 1114); conditions: higher = more signal;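 also: probe is biotin-labelled aShh protein from a stem cell growth factor screen; measures binding of labelled protein to compounds printed on the slide; score merges feature fluorescence at 667 nm with signal-to-noise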
[8] = small-molecule microarray binders of probe aNog, primary screen, biochemical, biotinylated probe, 635/667 nm fluorescence (AID 1115); conditions: higher = more signal;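 also: probe is biotinylated aNog protein used at 0.15 µg/mL for 1 h at 4 C; z-score combines 667 nm fluorescence of each spot with its signal to noise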
[9] = target: Torsin-1A-interacting protein 1 (Homo sapiens) (UniProt Q5JTV8); assay: LAP1 binders from COS7 cell lysate, primary screen, small-molecule microarray, 635/667 nm fluorescence (AID 1116); conditions: COS7-hLAP1 lysate binding, 635 nm fluorescence, higher = more signal
Chain of Torsin-1A-interacting protein 1 (Homo sapiens) (Q5JTV8 whole entry, looked up): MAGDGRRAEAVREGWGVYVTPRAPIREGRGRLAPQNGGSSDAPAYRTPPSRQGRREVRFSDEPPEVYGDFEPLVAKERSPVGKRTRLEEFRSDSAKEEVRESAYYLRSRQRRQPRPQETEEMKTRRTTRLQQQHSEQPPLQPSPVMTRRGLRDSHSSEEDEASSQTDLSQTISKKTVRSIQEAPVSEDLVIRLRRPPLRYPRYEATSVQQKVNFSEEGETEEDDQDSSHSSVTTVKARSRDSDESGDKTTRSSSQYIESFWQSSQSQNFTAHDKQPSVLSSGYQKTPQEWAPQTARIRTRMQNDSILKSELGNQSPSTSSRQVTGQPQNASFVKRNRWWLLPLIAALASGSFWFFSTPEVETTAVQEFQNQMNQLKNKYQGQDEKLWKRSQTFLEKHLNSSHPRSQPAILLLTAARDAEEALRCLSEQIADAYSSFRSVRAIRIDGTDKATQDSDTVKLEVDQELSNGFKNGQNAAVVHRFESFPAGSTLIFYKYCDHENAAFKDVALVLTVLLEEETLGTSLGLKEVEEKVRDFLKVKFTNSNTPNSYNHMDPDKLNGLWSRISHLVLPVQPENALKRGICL

[10] = target: Alpha-bungarotoxin (Bungarus multicinctus) (UniProt P60615); assay: alpha-bungarotoxin binders on microarray, profiling panel, artefact control for SMM control protein annotation, biochemical, small-molecule microarray, Alexa647 label, 635/667 nm fluorescence (AID 1117); conditions: alpha-BTX-A647 binding fluorescence, higher = more signal
Chain of Alpha-bungarotoxin (Bungarus multicinctus) (P60615 whole entry, looked up): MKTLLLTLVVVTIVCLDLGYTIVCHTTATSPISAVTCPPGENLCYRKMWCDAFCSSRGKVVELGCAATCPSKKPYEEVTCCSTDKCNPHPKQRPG

[11] = target: Albumin (Bos taurus) (UniProt P02769); assay: bovine serum albumin binders on microarray, profiling panel, artefact control for SMM control protein annotation, biochemical, small-molecule microarray, Alexa647 label, 635/667 nm fluorescence (AID 1118); conditions: BSA-A647 binding, fluorescence 635 nm, higher = more signal;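 also: score merges 667 nm emission intensity and signal-to-noise per printed compound spot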
Chain of Albumin (Bos taurus) (P02769 whole entry, looked up): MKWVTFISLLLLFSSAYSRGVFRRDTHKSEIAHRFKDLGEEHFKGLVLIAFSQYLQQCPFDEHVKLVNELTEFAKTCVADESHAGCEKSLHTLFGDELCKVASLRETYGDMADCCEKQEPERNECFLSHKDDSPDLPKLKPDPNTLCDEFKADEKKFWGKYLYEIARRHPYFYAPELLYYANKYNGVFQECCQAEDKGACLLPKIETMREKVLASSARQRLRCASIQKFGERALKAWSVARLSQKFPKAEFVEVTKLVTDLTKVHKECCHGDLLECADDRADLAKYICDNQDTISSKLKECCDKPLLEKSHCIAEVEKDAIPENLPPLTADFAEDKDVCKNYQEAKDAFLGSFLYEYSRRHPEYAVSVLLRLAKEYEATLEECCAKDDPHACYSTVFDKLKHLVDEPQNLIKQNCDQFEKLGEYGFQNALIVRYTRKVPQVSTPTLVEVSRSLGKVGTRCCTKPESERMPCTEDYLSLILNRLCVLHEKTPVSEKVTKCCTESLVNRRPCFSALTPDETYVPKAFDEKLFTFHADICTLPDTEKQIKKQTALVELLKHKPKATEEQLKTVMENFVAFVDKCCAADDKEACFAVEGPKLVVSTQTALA

[12] = small-molecule microarray binders of probe aXIP, primary screen, biochemical, NeuroSMM set, 635/667 nm fluorescence (AID 1119); conditions: higher = more signal, called active from +8 up or from −8 down;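 also: probe is the protein aXip251-270 applied at 1 µg/mL to compound-printed slides; binding of probe to printed compounds measured as 667 nm fluorescence plus signal to noise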
[13] = small-molecule binders of probe aNOTCH3, primary screen, biochemical, small-molecule microarray, 635/667 nm fluorescence (AID 1120); conditions: higher = more signal;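 also: probe is a biotin-tagged antibody raised against NOTCH3 rather than NOTCH3 protein; score merges spot fluorescence near 667 nm with spot signal to noise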
[14] = small-molecule binders of probe aNOTCH2, primary screen, biochemical, small-molecule microarray, 635/667 nm fluorescence (AID 1121); conditions: higher = more signal;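 also: score merges feature fluorescence read at 667 nm with its signal to noise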
[15] = target: Carbonic anhydrase 2 (Homo sapiens) (UniProt P00918); assay: CAII small-molecule binders, profiling panel, biochemical, small-molecule microarray, Alexa647-labelled CAII (AID 1122); conditions: CAII-A647 binding fluorescence, higher = more signal
[16] = COS7 lysate on small-molecule microarray, probe aHis, 635 nm (AID 1123); conditions: COS7 cell lysate, fluorescence, higher = more signal;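 also: z-score combines 667nm fluorescence intensity with signal-to-noise per printed compound spot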
[17] = compound binding in COS7 lysate, probe aLAP1, primary screen, cell lysate, small-molecule microarray (AID 1124); conditions: probe aLAP1, fluorescence, higher = more signal;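 also: lysate comes from COS7 cells expressing LAP1 and is applied at 0.3 µg/mL; score merges spot fluorescence near 667 nm with signal-to-noise over triplicate slides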
[18] = system: Sam68 (KHDRBS1); assay: Sam68 small-molecule binders, primary screen, biochemical, small-molecule microarray, 635 nm fluorescence (AID 1125); conditions: small-molecule microarray binding, higher = more signal;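 also: score merges 667 nm channel intensity with signal to noise over triplicate slides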
[19] = system: Chordin-like protein 2 (CHRDL2); assay: CHRDL2 small-molecule binders, primary screen, biochemical, small-molecule microarray, 635 nm fluorescence (AID 1126); conditions: small-molecule microarray binding, fluorescence 635 nm; higher = more signal;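 also: printed compound slides probed with Chrdl2 protein at 4 µg/mL for 1 h at 4 C; score merges 667 nm emission intensity with signal to noise over three replicate slides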
[20] = target: Concanavalin-A (Canavalia ensiformis) (UniProt P02866); assay: ConA small-molecule binders, primary screen, artefact control for SMM control protein annotation, biochemical, small-molecule microarray, Alexa647 label, 635 nm (AID 1127); conditions: ConA-A647 binding fluorescence, higher = more signal;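 also: z combines 667 nm emission intensity with signal-to-noise across three replicate slides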
Chain of Concanavalin-A (Canavalia ensiformis) (P02866 whole entry, looked up): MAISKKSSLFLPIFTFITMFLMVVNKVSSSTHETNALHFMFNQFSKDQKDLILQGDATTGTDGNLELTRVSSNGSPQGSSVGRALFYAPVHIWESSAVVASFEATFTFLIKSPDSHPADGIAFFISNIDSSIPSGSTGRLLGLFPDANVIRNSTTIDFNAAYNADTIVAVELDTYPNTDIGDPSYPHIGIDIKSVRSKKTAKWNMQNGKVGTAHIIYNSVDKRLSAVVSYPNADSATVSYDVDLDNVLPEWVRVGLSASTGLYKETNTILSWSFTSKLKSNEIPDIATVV

SMILES	composite z-score [1]	z-score [2]	composite z-score [3]	composite z-score [4]	composite z-score [5]	composite z-score [6]	composite z-score [7]	composite z-score [8]	composite z-score [9]	composite z-score [10]	composite z-score [11]	composite Z-score [12]	composite z-score [13]	composite z-score [14]	composite z-score [15]	composite z-score [16]	composite z-score [17]	composite z-score [18]	composite z-score [19]	composite z-score [20]
CC=CC(O)C1C=CC2C(=O)NC(=O)C2N1Nc1ccccn1 (stereo not given)	0.434	0.634	0.44	-0.242	-1.1	-0.254	-0.0211	0.342	0.372	0.439	0.456	0.289 (inactive)	-0.0362	-0.112	0.463	0.717	0.654	0.463	1.04	0.855
COc1cc(NN2C(C(O)c3ccc(I)cc3)C=CC3C(=O)N(c4ccccc4)C(=O)C32)cc(OC)c1OC (stereo not given)	1.46	-0.573	0.391	1.85	0.663	0.136	0.213	1.23	1.64	1.68	0.499	1.59 (inactive)	0.185	-0.0501	0.758	3.02	0.0865	1.32	-0.357	1.01
Cc1cccc([C@H]2C[C@H]3C(Br)=C[C@@H]2C(=O)[C@]32CO2)c1	-0.97	-2.5	0.174	-0.206	-0.41	-0.18	-0.341	-0.0784	-0.188	0.106	-0.904	0.289 (inactive)	-0.125	-0.16	-0.255	-0.498	-0.552	-0.721	0.563	-0.051
CCOC(=O)C[C@H]1[C@H](OC(=O)c2ccccc2-c2ccccc2)[C@@H](NC(=O)c2ccc3ccccc3n2)c2cc(OCCCO)ccc2N1C(=O)c1ccccc1	1.29	-1.7	0.487	-0.0187	-0.457	-0.0519	-0.248	-0.347	0.291	0.414	-0.321	0.311 (inactive)	0.038	-0.14	0.286	0.824	-0.0982	1.33	0.374	0.37
Cc1ccc(S[C@]2(C(=O)NCC(C)C)CC(=O)N(C3Cc4ccccc4C3)[C@@H]2c2ccc(CO)cc2I)cc1	-0.117	-1.33	-1.2	-0.257	0.27	-0.125	-0.368	0.0862	0.273	-0.324	-0.615	-0.211 (inactive)	-0.323	-0.188	0.398	0.554	-0.221	-0.383	-1.65	-0.762
NC(=O)NCC#Cc1ccc2c(c1)[C@]1(C(=O)N2)[C@H](C(=O)N2CCN(c3ncccn3)CC2)[C@H]2C(=O)O[C@H](c3ccccc3)[C@H](c3ccccc3)N2[C@@H]1c1ccc(OCCO)cc1	1.23	-1.6	0.0996	0.756	0.514	0.0775	-0.0553	0.833	0.572	1.42	0.003	0.17 (inactive)	0.127	-0.084	0.236	0.944	0.241	0.982	0.106	0.972
O=C1[C@@]23C=C(Br)[C@H](C[C@@H]2COC3)[C@@]12CO2	0.368	-2.52	0.531	-0.293	-0.87	-0.102	-0.0396	-0.172	0.245	0.53	-0.512	0.395 (inactive)	0.147	-0.153	-0.0903	0.301	-0.0796	0.206	0.532	0.459
[N-]=[N+]=Nc1ccccc1C[C@]1(C(=O)NCc2ccccc2)COC(c2ccc(OCCCO)cc2)=N1	1.4	-3.22	-0.576	0.575	0.154	0.0004	-0.167	0.919	1.42	1.04	0.784	-0.135 (inactive)	0.0945	-0.0859	0.383	2.52	0.171	1.3	-0.362	0.995
O=C1c2ccccc2[C@](Cc2ccccc2I)(C(=O)NC2CC2)[C@H](c2ccc(CO)cc2)N1Cc1ccccc1C(F)(F)F	1.45	-2.2	-1.16	0.463	-0.541	-0.0735	-0.147	-0.484	0.103	0.968	0.502	0.0029 (inactive)	0.134	-0.0986	0.66	1.88	0.43	0.456	-0.941	0.847
C=CCN1C(=O)[C@@]2(O[C@@H](CCO)[C@H]([Si](C)(C)c3ccc(OC)cc3)[C@H]2C)c2cc(N3CCOC3=O)ccc21	1.31	-4.84	-0.135	0.278	0.444	-0.0981	-0.243	-0.0239	0.878	0.105	0.729	0.0117 (inactive)	-0.0647	-0.127	0.483	-0.617	0.155	0.329	-0.403	0.993
COc1cccc(/C=C(\C#N)C(=O)Nc2c(C)n(C)n(-c3ccccc3)c2=O)c1	1.11	-0.479	0.303	1.27	0.0209	-0.0894	-0.223	-0.0899	0.569	1.19	0.998	-0.359 (inactive)	-0.053	-0.0454	0.767	0.366	-0.0921	0.949	-0.194	1.14
